Measured values published in PubChem BioAssay (Tox21).
Values joined by “and” are separate entries in the source; they are usually repeats but may differ in a detail not shown here. Equal values may be shown once. Where a structure was tested more than once in an assay, its records may differ in their call. Active and inactive are the calls of the source. Unless noted, calls come from the whole dose curve; as a rule, active = well fitted curve in the direction sought with a large enough effect in the repeat runs; inconclusive = weak or mixed curves; inactive = no such curve, though single readings can be large; an effect the other way counts as inactive or inconclusive.

Key:
[1] = qHTS assay to identify small molecule antagonists of the thyroid receptor (TR) signaling pathway - cell viability counter screen (AID 743064); note: nearly all actives have a fitted effect of over 50% in size; note: potency is the fitted concentration of half-maximal effect
How it was run: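 GH3.TRE-Luc rat pituitary cells carrying a TRE-luciferase reporter were treated with compound plus 1 nM T3 (final) for 23.5 h at 37 °C. Viability was then read in the same wells by CellTiter-Fluor fluorescence after a further 30 min.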

[2] = qHTS assay to identify small molecule antagonists of the thyroid receptor (TR) signaling pathway (AID 743065); note: nearly all actives have a fitted effect of over 55% in size; note: potency is the fitted concentration of half-maximal effect
How it was run: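 GH3.TRE-Luc rat pituitary cells (two TREs driving luciferase) were dosed with compound, then stimulated with 1 nM T3 (final) for 23.5 h at 37 C. ONE-Glo luminescence was the read-out, with CellTiter-Fluor fluorescence as the cytotoxicity counter-screen.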

[3] = system: thyroid hormone receptor (rat, GH3 cells); assay: qHTS assay to identify small molecule agonists of the thyroid receptor (TR) signaling pathway (AID 743066; calls by dose curve; note: potency is the fitted concentration of half-maximal effect)
[4] = target: Estrogen receptor (Homo sapiens) (UniProt P03372); assay: qHTS assay to identify small molecule antagonists of the estrogen receptor alpha (ER-alpha) signaling pathway (AID 743069; active = well fitted curve in the direction sought with a large enough effect in the signal ratio in the repeat runs, not every such curve was filed as active; inconclusive = weak or mixed curves, or effect the other way; inactive = no such curve, though single readings can be large or run the other way; the % refers to the signal ratio; note: potency is the fitted concentration of half-maximal effect)
Estrogen receptor (Homo sapiens), sequence (P03372 whole entry, looked up): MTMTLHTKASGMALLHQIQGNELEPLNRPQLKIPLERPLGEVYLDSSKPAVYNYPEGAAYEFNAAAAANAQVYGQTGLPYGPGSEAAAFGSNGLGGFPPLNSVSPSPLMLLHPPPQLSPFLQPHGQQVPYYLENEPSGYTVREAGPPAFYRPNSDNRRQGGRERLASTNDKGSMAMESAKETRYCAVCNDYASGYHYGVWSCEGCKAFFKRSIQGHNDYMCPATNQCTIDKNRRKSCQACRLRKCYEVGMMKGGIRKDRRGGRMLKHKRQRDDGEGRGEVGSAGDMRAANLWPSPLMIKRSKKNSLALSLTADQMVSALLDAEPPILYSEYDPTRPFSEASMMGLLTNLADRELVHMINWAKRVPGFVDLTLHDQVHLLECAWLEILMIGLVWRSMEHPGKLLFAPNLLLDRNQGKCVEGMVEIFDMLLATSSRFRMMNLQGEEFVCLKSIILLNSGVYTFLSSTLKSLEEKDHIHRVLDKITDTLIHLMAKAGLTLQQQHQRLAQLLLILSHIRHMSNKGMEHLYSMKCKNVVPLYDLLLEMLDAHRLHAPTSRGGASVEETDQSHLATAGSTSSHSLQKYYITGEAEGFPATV
How it was run: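 Reporter cells (ER-alpha-bla, HEK293 background) are conditioned overnight in stripped-serum medium (2% charcoal-stripped FBS). Compound and 17beta-estradiol exposure runs 18 hr at 37C, 5% CO2.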

[5] = qHTS assay to identify small molecule antagonists of the estrogen receptor alpha (ER-alpha) signaling pathway - cell viability counter screen (AID 743074; calls by dose curve;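 note: HEK293 cells carrying ER-alpha-UAS-bla reporter stimulated with 17beta-estradiol; nearly all actives have a fitted effect of over 45% in size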; note: potency is the fitted concentration of half-maximal effect)
[6] = target: Estrogen receptor (Homo sapiens) (UniProt P03372); assay: qHTS assay to identify small molecule agonists of the estrogen receptor alpha (ER-alpha) signaling pathway (AID 743075; calls by dose curve;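 note: HEK293 GripTite cells with ER-alpha and UAS-driven beta-lactamase reporter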; note: potency is the fitted concentration of half-maximal effect)
[7] = target: Estrogen receptor (Homo sapiens) (UniProt P03372); assay: qHTS assay to identify small molecule agonists of the estrogen receptor alpha (ER-alpha) signaling pathway using the BG1 cell line (AID 743079); note: nearly all actives have a fitted effect of over 20% in size; note: potency is the fitted concentration of half-maximal effect
[8] = qHTS assay to identify small molecule antagonists of the estrogen receptor alpha (ER-alpha) signaling pathway using the BG1 cell line (AID 743080; calls by dose curve;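 note: BG1 cells stimulated with 17beta-estradiol alongside compound; series mostly up to about 70 µM; nearly all actives have a fitted effect of over 25% in size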)
How it was run: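 BG1-Luc-4E2 cells (endogenous full-length ER-alpha, stable 4×ERE-luciferase) were starved 5 days in phenol-red-free medium with 10% charcoal-stripped FBS, plated 24 h, then given compound plus 17beta-estradiol for 21.5 h at 37 C; ONE-Glo luminescence read after 30 min.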

[9] = qHTS assay to identify small molecule antagonists of the estrogen receptor alpha (ER-alpha) signaling pathway using the BG1 cell line - cell viability counter screen (AID 743081);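 note: compound given together with 17beta-estradiol as the ER stimulus; nearly all actives have a fitted effect of over 45% in size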; note: potency is the fitted concentration of half-maximal effect
Aromatase (Homo sapiens) = Aromatase (Homo sapiens) (UniProt P11511); assay: qHTS assay to identify aromatase inhibitors (AID 743083); note: nearly all actives have a fitted effect of over 55% in size; note: potency is the fitted concentration of half-maximal effect
Aromatase (Homo sapiens), sequence (P11511 whole entry, looked up): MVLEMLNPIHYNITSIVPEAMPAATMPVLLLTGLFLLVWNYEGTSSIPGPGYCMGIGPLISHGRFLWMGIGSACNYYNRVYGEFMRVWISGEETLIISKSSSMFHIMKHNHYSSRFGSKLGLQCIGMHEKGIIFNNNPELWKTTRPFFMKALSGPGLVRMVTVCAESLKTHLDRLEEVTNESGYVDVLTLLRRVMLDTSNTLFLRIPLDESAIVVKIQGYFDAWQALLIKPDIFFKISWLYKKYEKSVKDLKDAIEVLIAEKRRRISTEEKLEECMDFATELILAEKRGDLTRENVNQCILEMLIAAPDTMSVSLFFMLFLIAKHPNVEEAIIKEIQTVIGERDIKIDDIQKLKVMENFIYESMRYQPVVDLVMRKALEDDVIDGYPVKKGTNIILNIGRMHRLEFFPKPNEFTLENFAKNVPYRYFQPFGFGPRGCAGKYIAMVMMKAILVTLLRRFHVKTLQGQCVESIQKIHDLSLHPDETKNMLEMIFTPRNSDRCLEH

[10] = qHTS assay to identify aromatase inhibitors - cell viability counter screen (AID 743084);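 note: cells stimulated with testosterone during compound exposure; nearly all actives have a fitted effect of over 55% in size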; note: potency is the fitted concentration of half-maximal effect
[11] = target: Aryl hydrocarbon receptor (Homo sapiens) (UniProt P35869); assay: qHTS assay to identify small molecule that activate the aryl hydrocarbon receptor (AhR) signaling pathway (AID 743085); note: nearly all actives have a fitted effect of over 15% in size; note: potency is the fitted concentration of half-maximal effect;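 for activation: HG2L7.5c1 human HepG2 liver cells with stably integrated DRE-driven firefly reporter; series mostly up to about 70 µM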
Aryl hydrocarbon receptor (Homo sapiens), sequence (P35869 whole entry, looked up): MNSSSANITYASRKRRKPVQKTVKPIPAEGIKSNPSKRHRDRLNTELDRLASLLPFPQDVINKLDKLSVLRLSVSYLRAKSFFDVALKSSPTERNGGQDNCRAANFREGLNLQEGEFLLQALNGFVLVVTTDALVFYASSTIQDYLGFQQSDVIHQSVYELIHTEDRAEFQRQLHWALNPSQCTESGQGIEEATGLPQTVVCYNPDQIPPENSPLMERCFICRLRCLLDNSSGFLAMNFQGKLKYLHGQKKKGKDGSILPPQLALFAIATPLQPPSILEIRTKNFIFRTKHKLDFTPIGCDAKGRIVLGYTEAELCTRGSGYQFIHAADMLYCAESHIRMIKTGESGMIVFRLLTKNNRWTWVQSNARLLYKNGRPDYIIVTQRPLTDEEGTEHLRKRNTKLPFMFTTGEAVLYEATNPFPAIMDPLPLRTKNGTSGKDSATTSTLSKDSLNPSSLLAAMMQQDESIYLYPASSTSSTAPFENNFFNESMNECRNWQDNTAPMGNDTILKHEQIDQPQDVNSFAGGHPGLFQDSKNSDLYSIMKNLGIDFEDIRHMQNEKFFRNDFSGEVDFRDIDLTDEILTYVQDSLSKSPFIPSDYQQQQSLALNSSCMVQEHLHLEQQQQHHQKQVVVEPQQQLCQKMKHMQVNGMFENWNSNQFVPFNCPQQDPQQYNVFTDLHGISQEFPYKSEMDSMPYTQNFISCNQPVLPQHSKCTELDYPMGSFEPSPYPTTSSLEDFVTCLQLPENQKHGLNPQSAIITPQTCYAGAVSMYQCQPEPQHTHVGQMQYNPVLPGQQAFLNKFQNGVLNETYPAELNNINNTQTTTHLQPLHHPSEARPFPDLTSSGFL
How it was run: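 HepG2 cells (HG2L7.5c1) stably carrying a firefly luciferase reporter driven by 20 dioxin responsive elements were exposed to compound for 24 h at 37C after a 5 h settling period; luminescence rise (ONE-Glo) indicated activation.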

[12] = target: Peroxisome proliferator-activated receptor gamma (Homo sapiens) (UniProt P37231); assay: qHTS assay to identify small molecule agonists of the peroxisome proliferator-activated receptor gamma (PPARg) signaling pathway (AID 743094; active = well fitted activation curve with a large enough effect in the signal ratio in the repeat runs, not every such curve was filed as active; inconclusive = weak or mixed curves, or effect the other way; inactive = no such curve, though single readings can be large or run the other way; the % refers to the signal ratio; note: potency is the fitted concentration of half-maximal effect)
Peroxisome proliferator-activated receptor gamma (Homo sapiens), sequence (P37231 whole entry, looked up): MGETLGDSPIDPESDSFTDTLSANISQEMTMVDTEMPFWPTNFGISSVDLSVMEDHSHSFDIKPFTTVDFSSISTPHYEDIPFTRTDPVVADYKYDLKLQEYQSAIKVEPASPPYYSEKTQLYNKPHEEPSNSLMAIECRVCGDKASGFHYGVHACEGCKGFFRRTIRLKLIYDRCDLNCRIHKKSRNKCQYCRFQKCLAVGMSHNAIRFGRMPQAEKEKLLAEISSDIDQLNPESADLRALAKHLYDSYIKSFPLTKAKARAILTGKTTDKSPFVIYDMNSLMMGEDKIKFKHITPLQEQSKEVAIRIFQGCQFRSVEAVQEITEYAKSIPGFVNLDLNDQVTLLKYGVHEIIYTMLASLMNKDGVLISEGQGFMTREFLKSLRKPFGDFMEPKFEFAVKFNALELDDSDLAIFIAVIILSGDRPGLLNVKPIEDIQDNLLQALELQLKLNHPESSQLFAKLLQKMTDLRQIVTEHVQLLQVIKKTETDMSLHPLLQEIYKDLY
How it was run: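 Compounds dissolved in DMSO were added to PPARg UAS-bla HEK293H cells for 17 h at 37C, and reporter expression was quantified by fluorescence intensity after 1 h with LiveBLAzer B/G FRET substrate.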

[13] = qHTS assay to identify small molecule antagonists of the peroxisome proliferator-activated receptor gamma (PPARg) signaling pathway - cell viability counter screen (AID 743194); note: nearly all actives have a fitted effect of over 55% in size; note: potency is the fitted concentration of half-maximal effect
How it was run: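 Cytotoxicity counter screen in PPARg-bla HEK293H cells, same wells as reporter assay. Compounds plus 50 nM rosiglitazone (final) for 17 h at 37 C, then viability read by CellTiter-Glo luminescence.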

[14] = qHTS assay for small molecule agonists of the antioxidant response element (ARE) signaling pathway (AID 743202; active = well fitted activation curve with a large enough effect in the signal ratio in the repeat runs, not every such curve was filed as active; inconclusive = weak or mixed curves, or effect the other way; inactive = no such curve, though single readings can be large or run the other way; the % refers to the signal ratio; note: potency is the fitted concentration of half-maximal effect)
How it was run: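 Agonist mode reporter screen: HepG2 cells with ARE-controlled beta-lactamase are incubated with test compounds for 16 h at 37 C, and beta-lactamase activity is measured as fluorescence of cleaved B/G FRET substrate.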

[15] = qHTS assay for small molecule agonists of the antioxidant response element (ARE) signaling pathway - cell viability counter screen (AID 743203; calls by dose curve; note: nearly all actives have a fitted effect of over 55% in size; note: potency is the fitted concentration of half-maximal effect)
How it was run: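 Following 16 hrs of compound treatment at 37C, HepG2 cells with an ARE-controlled beta-lactamase gene were lysed with CellTiter-Glo. Luminescence was read after 30 min at room temperature.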

[16] = qHTS assay for small molecule activators of the heat shock response signaling pathway - cell viability counter screen (AID 743209); note: nearly all actives have a fitted effect of over 50% in size; note: potency is the fitted concentration of half-maximal effect
How it was run: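 Readout: CellTiter-Glo luminescence, 30 min at room temperature. System: HSE-bla HeLa cells, 1500/well, plated overnight. Treatment: compounds in DMSO, 5 h at 37 C.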

[17] = qHTS assay for small molecule activators of the heat shock response signaling pathway (AID 743210; active = well fitted activation curve with a large enough effect in the signal ratio in the repeat runs, with a control signal flat, not every such curve was filed as active; inconclusive = weak or mixed curves; the % refers to the signal ratio;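 note: HeLa cells with beta-lactamase reporter driven by heat shock elements; series mostly up to about 63 µM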)
How it was run: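 Quantitative high-throughput format using an engineered HeLa line in which heat shock response elements drive beta-lactamase; after 5 h with compound, cells received a B/G FRET substrate and fluorescence was read.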

[18] = qHTS assay to identify small molecule that activate the aryl hydrocarbon receptor (AhR) signaling pathway - cell viability counter screen (AID 743086); note: nearly all actives have a fitted effect of over 45% in size; note: potency is the fitted concentration of half-maximal effect
How it was run: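 HepG2-AhR-luc (HG2L7.5c1) cells, 4000/well, treated 24 h at 37 C with compound; viability measured as CellTiter-Fluor fluorescence after 30 min in the same wells as the luciferase read.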

[19] = target: Peroxisome proliferator-activated receptor gamma (Homo sapiens) (UniProt P37231); assay: qHTS assay to identify small molecule antagonists of the peroxisome proliferator-activated receptor gamma (PPARg) signaling pathway (AID 743191; calls by dose curve; note: series mostly up to about 63 µM; nearly all actives have a fitted effect of over 30% in size)
How it was run: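 GeneBLAzer PPARg UAS-bla HEK293H cells, 5 h post-plating, exposed to compounds 17 h at 37C. LiveBLAzer B/G FRET substrate added for 1 h at room temperature; beta-lactamase reporter read by fluorescence intensity.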

Measured: Potency

CCCCC(CC)COC(=O)c1ccc(N(C)C)cc1 (centres undefined)
inactive and 27.3 µM (active): [11]
not listed: [18] | [19]
inactive: all other assays above

COC(=O)C1=C(C)NC(C)=C(C(=O)OCCN(C)Cc2ccccc2)C1c1cccc([N+](=O)[O-])c1 (centres undefined)
active: [1] 13.3 µM and 19.2 µM | [2] 9.44 µM and 17.1 µM | [4] 23.9 µM [inconclusive] | [9] 54.2 µM | Aromatase (Homo sapiens) 29.8 µM and 60.8 µM | [10] 21.1 µM and 54.2 µM | [13] 24.4 µM and 33.5 µM | [15] 24.2 µM and 26.6 µM
inactive: [3] | [5] | [6] | [11] | [16]

C[C@]12CCC(=O)C=C1CC[C@@H]1[C@@H]2C(=O)C[C@@]2(C)[C@H]1CC[C@]2(O)C(=O)CO
not listed: [12] | [19]
inactive: all other assays above

Cc1c(C(N)=O)cc([N+](=O)[O-])cc1[N+](=O)[O-]
not listed: [12] | [17] | [19]
inactive: all other assays above

CC(=O)O[C@]1(C(C)=O)CC[C@H]2[C@@H]3C=C(Cl)C4=CC(=O)[C@@H]5C[C@@H]5[C@]4(C)[C@H]3CC[C@@]21C
inactive and 54.4 µM (active): [1] | Aromatase (Homo sapiens)
active: [2] 24.3 µM and 54.5 µM | [14] 30.6 µM
not listed: [4] | [6] | [7] | [8] | [13] | [19]
inactive: all other assays above

O=C(c1ccccc1)c1ccc(O)cc1O
active: [6] 19.9 µM [inconclusive] and 38.9 µM [inconclusive] | [7] 9.88 µM and 9.69 µM | [14] 30.6 µM
inactive and 30.6 µM (active): [3]
not listed: [5] | [8] | [19]
inactive: all other assays above

CC(C(=O)O)c1cccc(C(=O)c2ccccc2)c1 (centres undefined)
inactive: all assays above

CN1C(C(=O)Nc2ccccn2)=C(O)c2ccccc2S1(=O)=O
inactive and 24.6 µM (active): [11]
not listed: [19]
inactive: all other assays above

CC(C)OC=O
not listed: [19]
inactive: all other assays above

O=S(=O)(O)c1ccc(O)cc1
not listed: [18] | [19]
inactive: all other assays above

CC(C)OB(OC(C)C)OC(C)C
inactive: all assays above

Nc1ncn([C@@H]2O[C@H](CO)[C@@H](O)[C@H]2O)c(=O)n1
active: [1] 5.31 µM and 9.69 µM | [2] 7.5 µM and 9.69 µM | Aromatase (Homo sapiens) 13.3 µM and 8.63 µM | [18] 5.31 µM | [14] 1.54 µM and 2.66 µM
not listed: [4] | [10] | [12] | [19]
inactive: all other assays above

COC(=O)c1ccccc1
not listed: [4] | [6] | [7] | [8] | [18] | [19]
inactive: all other assays above

CN(C)C(=N)N=C(N)N
inactive: [1] | [2] | [3] | [5] | [9] | [10] | [18] | [13] | [14] | [15] | [16]

O=C(c1ccccc1)c1ccccc1O
inactive and 27.3 µM (active): Aromatase (Homo sapiens)
not listed: [4] | [6] | [7] | [8] | [11] | [19]
inactive: all other assays above

CCC(C)OC(=O)c1ccc(O)cc1 (centres undefined)
active: [6] 24.7 µM [inconclusive] and 38.9 µM [inconclusive] | [7] 6.9 µM and 6.11 µM
not listed: [2] | [8] | [19]
inactive: all other assays above

Nc1ccc(Cl)cc1Cl
not listed: [2]
inactive: all other assays above

O=CCCCC=O
52.5 µM (active) and inactive: [14]
47.2 µM (active) and inactive: [16]
inactive and 53 µM (active): [12]
not listed: [2] | [8] | [11] | [19]
inactive: all other assays above

O=C(/C=C/C=C/c1ccc2c(c1)OCO2)N1CCCCC1
active: [7] 1.37 µM and 3.86 µM | [11] 612 nM and 2.17 µM
not listed: [2] | [8] | [12] | [14] | [18] | [19]
inactive: all other assays above

O=C=Nc1ccc(Cc2ccc(N=C=O)cc2)cc1
inactive: [1] | [2] | [3] | [5] | [9] | [18] | [13] | [15] | [16] | [17]

CN(C)CCN(Cc1cccs1)c1ccccn1
not listed: [2] | Aromatase (Homo sapiens) | [10] | [11] | [19]
inactive: all other assays above

CC1=CC2C3CC(C=C3C)C2C1 (centres undefined)
inactive and 27.3 µM (active): [14]
not listed: [2] | [18]
inactive: all other assays above

CCOCCOCCO
not listed: [4] | [6] | [7] | [8] | [18] | [19]
inactive: all other assays above

c1cc(-c2ccncc2)ccn1
not listed: [2] | [8] | [14]
inactive: all other assays above

COc1cc([C@@H]2c3cc4c(cc3[C@H](O)[C@H]3COC(=O)[C@H]23)OCO4)cc(OC)c1OC
active: [1] 43.2 nM | [2] 29.8 nM and 24.3 nM
inactive: [3] | [9] | Aromatase (Homo sapiens) | [10] | [18] | [13] | [15] | [16] | [17]

CC(=O)CC/C=C(\C)CCC=C(C)C
not listed: [2] | [19]
inactive: all other assays above

c1ccncc1
not listed: [2] | [18] | [19]
inactive: all other assays above

CC(=O)Oc1ccccc1C(=O)Nc1ncc([N+](=O)[O-])s1
10.6 µM (active) and inactive: [11]
inactive and 17.6 µM (active): [18]
active: [1] 29.8 µM and 19.7 µM | [5] 7.56 µM | [7] 668 nM | [10] 22.1 µM | [13] 1.58 µM and 5.31 µM | [16] 1.19 µM
inactive: [3] | [4] | [6] | [12] | [14] | [17]
inactive and 19.7 µM (active): Aromatase (Homo sapiens)
